Bioassay records as filed in PubChem BioAssay.
This excerpt belongs to a sample that is enriched for hits.
TTR transcr act – TTR transcription activators in neuroblastoma reporter cells, primary screen, cell-based, luminescence, SH-SY5Y, TTR promoter Gaussia luciferase; 92,000 compounds, 1.3% hits; activation, % at 16.7 µM; AID 1117267, 2014; 100% = recombinant luciferase protein wells;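 active = activation above the mean of all tested compounds plus 3 SD, cut at about 9.5% in these data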;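 note: cells exposed to compounds for one day before reading; 0% = median of all test compound wells on the plate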
HuH7 TTR inh – TTR promoter reporter inhibitors in hepatoma cells, counter-screen for TTR transcription activator project, cell-based, luminescence, HuH7 hepatoma; 1,100 compounds, 4% hits; HuH7 TTR promoter-Gaussia luciferase reporter; inhibition, % at 16.7 µM; shares compounds with TTR transcr act;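 active = average inhibition above the solvent-only control wells' mean plus 3 SD, cut at about 15% in these data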;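 note: 0% = cells with DMSO only and 100% = cells with inhibitor control FD; inhibitors lower well luminescence so higher value means more inhibition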
TTR up confirm – TTR transcription activators, retest, confirmation, cell-based, luminescence, SH-SY5Y, triplicate. activation, % at 16.7 µM. SHSY5Y TTR promoter Gaussia luciferase; 100% = purified Lucia enzyme wells, no cells. 1,100 tested, under 10 active. shares compounds with TTR transcr act;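 active = mean activation above a set limit taken from the earlier primary screen, cut at about 11% in these data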;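 note: 0% = DMSO-treated cells and 100% = recombinant Lucia luciferase without cells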
Starred values were filed as active, the others as inactive.

SMILES	TTR transcr act	others
C[C@H]1[C@@H](NC(=O)c2ccc(O)cc2)CC[C@@]23CCCN2C(=O)CCC[C@@H]13	-1
Cc1cc(C)c2c(=O)[nH]c(SCc3ccccc3C)nc2n1	-1
O=C(NCC(c1ccccc1)c1ccccc1)[C@H](Cc1ccccc1)NC1(C(=O)NC2CCCCC2)CCC1	0
COC(=O)[C@]12C[C@H](CC(=O)N3CCCC3)C(=O)N(Cc3cccc4ccccc34)C1=C[C@H](C(C)(C)C)O[C@@H]2C	-2
O=C(NC1CCCCN(Cc2ccc(Cl)cc2)C1=O)C1C2CC3CC(C2)CC1C3 (centres undefined)	-1
COc1ccc(NC(=S)N(Cc2cccc(Br)c2)CC2CCC(C(=O)O)CC2)cc1 (centres undefined)	43*	HuH7 TTR inh=-21;TTR up confirm=-1
CC(C)C[C@H]1CNC(=O)C(=O)N1C[C@H](C)NC(=O)Cc1ccccc1	15*	HuH7 TTR inh=0;TTR up confirm=0
Cc1ccccc1C(=O)n1ccc2ccc(-c3ccc4ccn(Cc5ccc(C#N)cc5)c4c3)cc21	1
CC(C)(C)OC(=O)NC(Cc1ccccc1)C1CC(C#N)C(=O)O1 (centres undefined)	1
Cc1ccc(N2C(=O)CC(Cn3nc(C)cc3C)C2=O)cc1 (centres undefined)	-1
O=C(Nc1ccc(C(F)(F)F)cc1)OC1CC2CC1[C@H]1CCCCN1[C@H]2Cc1ccccc1 (some centres undefined)	-1
COc1ccc(/C(C)=N/NC(=O)Cc2c(C)nc(C)[nH]c2=O)cc1	2
CC(=O)c1ccc(NC(=O)CCc2c(C)nn(-c3ccc(N4CCOCC4)nn3)c2C)cc1	-2
O=C1N2CCc3ccccc3C2CS(=O)(=O)N1Cc1ccc(F)cc1 (centres undefined)	2
COP(=O)(O)C[C@@H]1CCc2cc(C)cc([C@H](CC(C)C)NC(=O)OCc3ccccc3)c2O1	1
COc1ccc(NC(=O)CCc2nc(-c3ccccc3F)no2)cc1	9.9*	HuH7 TTR inh=-17;TTR up confirm=0
CCCCN1C(=O)C(CC(=O)NCc2ccco2)CC(C(=O)N(C(C)C)C(C)C)=C1C (centres undefined)	-2
CCOC(=O)CC1(NC(=O)C2CCC(=O)N(CCc3ccccc3)C2)CCCCC1 (centres undefined)	14*	HuH7 TTR inh=-12;TTR up confirm=1
COc1ccc(C(=O)COc2nc(C)cc(C)c2C#N)cc1	7
CCOC(=O)CSc1nnc(-c2ccc(OC)cc2)n1CC	-1
CCOc1ncccc1C(=O)Nc1ccccc1N1CCOCC1	-2
COC(=O)C1=CC[C@@H](NC(=O)OC(C)(C)C)[C@H](O)[C@H]1O[Si](C)(C)C(C)(C)C	1
CN(C)CCCNC(=O)c1cc(C(=O)Cc2ccccc2)c[nH]1	21*	HuH7 TTR inh=-11;TTR up confirm=0
CCOC(=O)[C@]12CCCC=C1N(Cc1ccc(OC)cc1)C(=O)[C@@H]2CC(=O)NCc1ccc(OC)c(OC)c1	-1
CCCCCCCCCCCCC(=O)CCCCC(=O)O	-1
SMILES	TTR transcr act	others
Cc1ccc(NC(=O)Cc2n[nH]c(=S)n2C)cc1	11*	HuH7 TTR inh=-5;TTR up confirm=1
CCN(CC(=O)Nc1ccc(NC(C)=O)cc1)C(=O)c1c(-c2c(F)cccc2Cl)noc1C	17*	HuH7 TTR inh=-10;TTR up confirm=0
Cn1cnnc1SCc1ccc(C(=O)NN)cc1	-1
Cc1ccc(NC(=O)COC(=O)C2CC2)c(Br)c1	0
C=CCN1C(=O)[C@H](CC(=O)NCC23CC4CC(CC(C4)C2)C3)[C@@]2(C(=O)OCC)CCCC=C12	-1
Cc1cc(C)n(CCCC(=O)O)n1	-2
CCN1C(=O)[C@H]2[C@@H](c3ccc(OC)cc3)N[C@]3(CCCN(Cc4ccccc4)C3=O)[C@H]2C1=O	0
O=C(Nc1ccc(Cl)cc1Cl)OC1CCC12CCC(c1ccccc1)CC2 (centres undefined)	0
O=C(NCC(c1ccccc1)c1ccccc1)[C@H](Cc1c[nH]c2ccccc12)NC1(C(=O)NC2CCCCC2)CCCC1	1
COc1ccc(CN(C)CCCn2ccc(N)nc2=O)cc1OC	0
Clc1cccc(Cl)c1C1Nc2cccc3cccc(c23)N1	-1
COc1ccc(Cl)cc1NC(=O)c1[nH]nc(OC)c1[N+](=O)[O-]	-2
Fc1cc(F)cc(NC(=S)Nc2ccccc2N2CCOCC2)c1	12*	HuH7 TTR inh=-3;TTR up confirm=-1
COC(=O)[C@]12C[C@H](CC(=O)NCc3ccccc3)C(=O)N(Cc3ccc(Cl)cc3Cl)C1=C[C@H](C1CCCC1)O[C@@H]2C	0
CCCCOCCCNC(=O)C[C@H]1C[C@@]2(C(=O)OC)C(=C[C@H](COCc3ccccc3)O[C@@H]2C)N(CCc2ccc(OC)c(OC)c2)C1=O	0
Cc1ccc(CN[C@@H]2CC[C@@]34CCCN3C(=O)CCC[C@H]4C2)cc1	9
CCN(CC)c1ccc(N=Cc2ccccc2[N+](=O)[O-])cc1	-3
COC(=O)c1cccc(COC(=O)c2cccnc2SC)c1	12*	HuH7 TTR inh=-3;TTR up confirm=0
CC(C)(C)OC(=O)N1CCC(N[C@@H](Cc2ccccc2)C(=O)NCCc2c[nH]c3ccccc23)(C(=O)NC2CCCCC2)CC1	2
